# From PubChem BioAssay
# iPSC survival up: enhancers of single-cell hiPSC survival, primary screen, ATPlite luminescence; 100% = ROCK inhibitor wells, 0% = DMSO; survival enhancement, % at 20 µM; 0.044% of 360,000 active; in the data active = survival enhancement above about 18%;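 note: cells exposed to compounds for 16 hours before the ATP read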
# CRFR2-BP ag: agonists of CRF-BP/CRF-R2 complex, primary screen, cell-based, HEK293, calcium dye fluorescence, uHTS | calcium dye fluorescence (FLIPR); percent of saturating CRF peptide response | activation, % at 13.2 µM | 0.46% of 350,000 active | AID 588473, 2011;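 active = activation of at least 50%, plus an integration ratio under a set limit after plate pattern correction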;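 note: plate controls were neutral control wells without compound for no effect and CRF at EC100 for full effect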
# H9c2 TAG inh: inhibitors of triacylglycerol accumulation, primary screen, cell-based, uHTS, fluorescence, H9c2. H9c2 cells, Nile Red lipid (TAG) fluorescence; cells loaded with 200 µM oleic acid. inhibition, % at 12.5 µM. 0.66% of 230,000 active;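 active = pattern-corrected inhibition of lipid staining of at least 50% with the nuclear-stain viability signal not falling by more than 50%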;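 note: 0% = DMSO wells and 100% = triacsin C control wells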
# CRFR2-BP antag: antagonists of CRF-BP/CRF-R2 complex, primary screen, cell-based, HEK293, calcium dye fluorescence, uHTS; inhibition, % at 11.8 µM; CRF-induced calcium fluorescence; 0.59% of 350,000 active;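 active = inhibition of the ligand-induced calcium signal above about 50% at the single tested concentration, limit read from the data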
# SKN-1 inh: suppressors of acrylamide-induced Pgst-4::GFP reporter in worms, primary screen, SKN-1 inhibitor project, whole organism, uHTS, GFP/RFP fluorescence ratio, strain VP596 | C. elegans VP596 Pgst-4::GFP/RFP ratio, 24 h | inhibition, % at 21.8 µM | 0.49% of 360,000 active | AID 624304, 2012;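 active = interference check ratio from 0.5 to 1.5 plus GFP to RFP signal ratio inhibition reaching or exceeding a fixed threshold, cut at about 30% in these data, passing the limit was not always enough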
# Cardio protect: cardioprotection against H2O2-induced cell death, primary screen, uHTS, H9c2 cells, ATPLite luminescence; H9c2 cardiomyocytes, H2O2 injury protection, 2 h; AID 588492, 2011; protection from H2O2 cell death, % at 20 µM; 0.63% of 360,000 active;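 active = compounds giving at least 50% protection of heart cells from peroxide-induced death in the single-dose screen, raw or plate-pattern-corrected value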;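 note: 0% = DMSO wells with peroxide and 100% = DMSO wells without peroxide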
# H9c2 TAG conf: triacylglycerol accumulation inhibitors, retest, confirmation, cell-based, single concentration, Nile Red fluorescence, H9c2; shares compounds with H9c2 TAG inh; H9c2 lipid accumulation; cells loaded with 200 µM oleic acid; inhibition, % at 12.5 µM; 71% of 990 active; AID 651629, 2012;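 active = mean inhibition across replicates of 40% or more; inactive = mean inhibition below 40%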;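 note: plate controls were DMSO only wells for no effect and Triacsin C treated wells for full effect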
# The depositor's hits bear a star; . = no result shown. Only some compounds are listed: those with a hit (about 2.5% of all), similar ones and a draw of the others.
SMILES,iPSC survival up,CRFR2-BP ag,H9c2 TAG inh,CRFR2-BP antag,SKN-1 inh,Cardio protect,H9c2 TAG conf
O=C(N/N=C/c1ccc2c(c1)OCO2)c1cccc(NC(=O)c2ccccc2Cl)c1,1,-1,.,1,-1,-1,.
Cn1cc(Br)c(C(=O)NC2CCCCCC2)n1,0,0,-10,-2,7,-3,.
CC(=O)c1ccc(-c2cnc3c(NC=O)cc(-c4ccc(C(=O)NC5CC5)cc4)cn23)cc1,-5,.,54*,.,-5,95*,52*
CCOC(=O)C1=CCN(S(=O)(=O)c2ccc(C)cc2)C1c1cccc(Cl)c1 (stereo not drawn),3,.,.,.,14,-2,.
O=C(Nc1ccc(-c2csc(Nc3ccccc3)n2)cc1)c1cc([N+](=O)[O-])cc(C(F)(F)F)c1,3,0,39,3,11,-9,.
CCc1nc2ccc(C(=O)NCc3ccccc3OC)cn2c1N(CC)CCOC,-4,.,-5,.,-3,2,.
Cc1nc(C(=O)Nc2ccccc2Cl)cc2c1[nH]c1ccccc12,16,1,75*,-5,9,-18,55*
N#Cc1c(N)n(-c2cccc(O)c2)c2nc3ccccc3nc12,0,-1,6,10,-4,10,.
CCOc1ccc(CCNC(=O)c2cc3sccc3n2CC)cc1OCC,-2,0,79*,16,3,-1,40
CN(C)c1ccc(NC(=O)Nc2nc(C(N)C3CCCCC3)cs2)cc1 (stereo not drawn),-5,.,74*,.,9,6,56*
COc1ccc(CCNC(=O)c2ccc(CSc3ccc(Cl)cc3)o2)cc1OC,-2,.,.,.,1,.,.
CC(C)CC(N)c1csc(NC(=O)Nc2ccccc2Cc2ccccc2)n1 (stereo not drawn),-6,.,114*,.,4,-30,69*
CC(=O)OCC(=O)[C@@]12OC3(CCCC3)O[C@@H]1C[C@H]1[C@@H]3CCC4=CC(=O)C=C[C@]4(C)[C@@]3(F)[C@@H](O)C[C@@]12C,-2,0,57*,10,-9,-10,64*
CCOC(=O)CC(=O)CSc1ccc2nnc(-c3cccc(F)c3)n2n1,-2,-1,.,0,-6,12,.
CC(C)(C)c1csc(NC(=O)c2cccs2)n1,-1,0,73*,7,10,-12,34
COc1cc(/C=N\NC(=O)CNC(=O)C2COc3ccccc3O2)ccc1O (stereo not drawn),3,0,.,4,-2,0,.
COc1cc(/C=C2\SC(=Nc3ccccc3OC)NC2=O)ccc1O,0,3,.,-13,10,8,.
CCN(CC)C(=O)c1sc(NC(=O)Cc2ccccc2)c(C#N)c1C,0,0,-19,-1,-23,-4,.
Cc1ccc(NC(=O)c2[nH]cnc2C(=O)NN)cc1,-1,-1,2,13,-15,3,.
NC(c1csc(Nc2ccc(C(=O)c3ccccc3)cc2)n1)C1CCCCC1 (stereo not drawn),-3,.,57*,.,-6,-23,36
Fc1ccc(-c2cnn3c(-c4cccs4)ccnc23)cc1,-4,11,.,-24,29,-13,.
Cc1cc(C(=O)NC(C)C2CCCO2)c(C)o1 (stereo not drawn),0,0,.,6,-4,1,.
Cc1csc(NC(=O)c2ccc3ccccc3n2)n1,0,-4,.,19,11,-14,.
COC(=O)c1ccc(Oc2cc(C)nc(SC)n2)cc1,-1,-1,51*,-9,-19,1,41*
Cc1nn2c(N3CCN(C)CC3)c3c(nc2c1-c1ccccc1)CCCC3,-1,4,58*,-21,8,8,45*
SMILES,iPSC survival up,CRFR2-BP ag,H9c2 TAG inh,CRFR2-BP antag,SKN-1 inh,Cardio protect,H9c2 TAG conf
COc1ccc(C(=O)Nc2cc(=O)n(C)c(=O)n2C)cc1,0,0,-66,104*,1,8,.
COc1ccc(CC(N)c2csc(NC(=O)Nc3ccccc3-c3ccccc3)n2)cc1 (stereo not drawn),-3,.,73*,.,-16,-24,87*
O=C(CCSc1ccccn1)Nc1ccc(Br)cc1,-1,-1,.,11,9,-4,.
CCSC1=N/C(=C\c2ccc(C(=O)O)cc2)C(=O)S1,-1,-1,-15,3,9,7,.
COc1cc(OC)nc(Nc2nc(C(N)Cc3ccc(Cl)cc3)cs2)n1 (stereo not drawn),-3,.,58*,.,15,-12,46*
COC(=O)Cn1c(C(=O)N2CCCC2)cc2c1C[C@H]1CN(C(=O)c3ccccc3)[C@@](Cc3ccc(OC)cc3)(C(=O)OC)[C@@H]21,3,.,.,.,10,.,.
Cc1nc(N/N=C/c2cccc(F)c2)cc(N2CCOCC2)n1,0,-1,64*,-16,8,19,68*
O=C(Nc1cccc(NS(=O)(=O)c2ccc(S(=O)(=O)NC3CC3)cc2)c1)c1ccccn1,1,0,56*,-10,4,-4,25
CCOc1ccccc1C(=O)N1CCN(c2cccc(Cl)c2)CC1,0,-1,.,-39,-4,-2,.
CN1CCN(c2ccc(Cl)cc2NC(=O)c2ccc(S(=O)(=O)N(C)C)cc2)CC1,-5,3,52*,-2,9,12,22
O=C(CSc1nc(N2CCCCC2)nc(N2CCCCC2)n1)N1CCN(c2ccccc2)CC1,-3,2,60*,-6,-10,-20,27
Cc1ccccc1NC(=O)CSc1nc(Nc2ccccc2)nc(N2CCOCC2)n1,0,-5,54*,28,8,3,46*
Cc1ccc(NC(=O)c2cccc(S(=O)(=O)N3CCN(c4ccccc4)CC3)c2)nc1,0,-1,-4,6,17,-8,.
COc1ccc2cc3cc(C(=O)NCCc4ccc(OC)c(OC)c4)oc3nc2c1,-1,-1,67*,1,6,87*,44*
